Measurements reported in PubChem BioAssay AID1851 (National Center for Advancing Translational Sciences (NCATS), 2009).
Hit rate of the full screen: of about 16,000 compounds, about 4,000 (25%) were called active. Not shown: some 26% with an inconclusive outcome. The call rests on the fitted dose curve; in most records, active means well fitted curve in the direction sought with a large enough effect; inconclusive means small, poorly fitted or top-dose-only effect, or effect the other way; inactive means no such curve, though single readings can be large or run the other way. The list is a sample of the results.

Biological target: Cytochrome P450 2C9 (Homo sapiens) (UniProt P11712)
Sequence (P11712 whole entry, looked up): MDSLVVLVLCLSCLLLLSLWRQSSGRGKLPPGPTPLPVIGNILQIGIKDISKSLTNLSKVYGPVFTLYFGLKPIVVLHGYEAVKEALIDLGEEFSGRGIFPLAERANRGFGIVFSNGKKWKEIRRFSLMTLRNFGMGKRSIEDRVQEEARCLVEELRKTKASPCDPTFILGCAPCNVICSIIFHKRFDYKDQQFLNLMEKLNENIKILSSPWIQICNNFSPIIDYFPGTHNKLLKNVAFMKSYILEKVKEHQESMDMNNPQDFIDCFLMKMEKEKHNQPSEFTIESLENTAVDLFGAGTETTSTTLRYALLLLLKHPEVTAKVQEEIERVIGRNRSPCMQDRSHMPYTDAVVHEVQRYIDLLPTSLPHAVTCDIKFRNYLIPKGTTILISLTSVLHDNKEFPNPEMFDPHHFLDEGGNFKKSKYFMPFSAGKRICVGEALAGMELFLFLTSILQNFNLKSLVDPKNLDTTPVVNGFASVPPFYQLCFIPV
Test: Cytochrome panel assay with activity outcomes
Conditions: recombinant CYP, pro-luciferin dealkylation, luminescence, p450-cyp2c9; series mostly up to 57.1 µM; activity, negative = inhibition: at the top concentration
On the % scale 0 is the no-effect control and ±100 the full control effect.

For CC(C)CN(CC(C)C)C1=N/C(=C\c2ccco2)C(=O)N1c1ccccc1, which AC50 is on record?
Its AC50 is 3.98 µM (active).

How did the “activity, negative = inhibition” value turn out when COCCCNC(=O)/C=C/c1ccc(Cl)cc1 was run?
The value was -22.2% (inactive).

For COc1ccc(NC(=O)N2CC3(CCN(C(=O)c4ccc(OC)cc4)CC3)C2)cc1, which “activity, negative = inhibition” value is on record?
Its value is 9.75% (inactive).

With O=C(c1cccc(F)c1)N1CCC[C@@]2(CCN(c3ccncc3)C2)C1 as the compound, how does the “activity, negative = inhibition” value read?
The value was -15.9% (inactive).

For O=c1oc2cc(Oc3ccc(C(F)(F)F)cc3[N+](=O)[O-])ccc2c2c1CCCC2, which AC50 is on record?
The AC50 was 12.6 µM (active).

For Cc1ccc([C@@H](O)c2cnc(C)n2Cc2ccccc2)cc1, which activity, negative = inhibition is on record?
The activity, negative = inhibition was -18.2% [at 11.4 µM] (inactive).

With CCOC(=O)N/N=C1/C[C@@H](O)[C@@H](O)[C@@H]2[C@@H]3C(=O)N(C(C)(C)C)C(=O)[C@H]3CC[C@@H]12 as the compound, how does the activity, negative = inhibition read?
The activity, negative = inhibition was 6.14% [at 11.4 µM] (inactive).

Which AC50 does the source give for O=C1CC(SC(=Nc2ccccc2)Nc2ccccc2)C(=O)N1c1cccc(Cl)c1 (stereo not drawn) here?
The AC50 was 3.55 µM (active).

Which “activity, negative = inhibition” value does the source give for COc1cccc(NC(=S)NN2CCN(C)CC2)c1 here?
The value was -10.9% (inactive).

CCC1CCc2c(c3ccccc3[nH]c2=O)O1 (stereo not drawn) was tested. Which “activity, negative = inhibition” value did it give?
The value was -24.7% (inactive).

Which AC50 does the source give for COc1ccc2[nH]cc(CCNc3ncncc3-c3ccc(C(=O)N(C)C)cc3)c2c1 here?
The AC50 was 0.398 µM (active).

With Cc1nc2cnc(Oc3cccc(Cl)c3)nc2n(CCc2ccccc2)c1=O as the compound, how does the “activity, negative = inhibition” value read?
Its value is -19.9% (inactive).

Oc1c(C(O)(c2ccccc2)c2ccc3ccccc3c2O)ccc2ccccc12 was tested. Which AC50 did it give?
Its AC50 is 0.794 µM (active).

How did the “activity, negative = inhibition” value turn out when Cc1cc(C(F)F)n2nc(C(=O)Nc3cccnc3Cl)nc2n1 was run?
The value was -21.3% (inactive).

With C=CC[C@@H](C(=O)O)c1ccccc1 as the compound, how does the activity, negative = inhibition read?
Its activity, negative = inhibition is -1.11% [at 11.4 µM] (inactive).

Which “activity, negative = inhibition” value does the source give for N#C/C(=C\c1ccc(O)c(O)c1)C(=O)Nc1ccccc1 here?
The value was -18.9% (inactive).

For N#Cc1cccc(-c2ccc3ncnc(N4CCNCC4)c3c2)c1, which activity, negative = inhibition is on record?
Its activity, negative = inhibition is 20.7% [at 2.29 µM] (inactive).

With c1ccc2c(CC3NCCN3)cccc2c1 as the compound, how does the activity, negative = inhibition read?
The activity, negative = inhibition was -9.35% [at 11.4 µM] (inactive).

For Cc1ccc(C)c(Cn2cnc3c(cnn3C(C)(C)C)c2=O)c1, which AC50 is on record?
The AC50 was 8.91 µM (active).

How did the “activity, negative = inhibition” value turn out when Cc1cnnn1-c1ccc(C(=O)CCl)cc1 was run?
The value was -4.42% (inactive).

For COc1ccc(-n2c(=O)c(-c3ccccc3)nc3cnc(N4CCOCC4)nc32)cc1, which “activity, negative = inhibition” value is on record?
Its value is -1.43% (inactive).

For CC12CC(NC(=O)N1c1cccc(C(=O)NCc3ccccc3)c1)c1ccccc1O2 (stereo not drawn), which AC50 is on record?
The AC50 was 3.98 µM (active).

With CCCCOc1cc(C[C@@H]2CNC(=O)N2)ccc1OC as the compound, how does the “activity, negative = inhibition” value read?
Its value is -0.321% (inactive).

How did the AC50 turn out when COc1cc(OC)cc(C(=O)NC(=S)NCCc2ccccc2)c1 was run?
The AC50 was 2.82 µM (active).

O=S(=O)(NCc1cccnc1)c1ccc(Cl)nc1 was tested. Which “activity, negative = inhibition” value did it give?
The value was -12.7% (inactive).

With COC(=O)c1c(-c2ccc3ccccc3c2)csc1NC(=O)Cc1ccc(OC)c(OC)c1 as the compound, how does the AC50 read?
Its AC50 is 0.447 µM (active).

Cc1ccc(C(=O)Cn2nnc3c(sc4nc5c(c(-c6ccccc6)c43)CCC5)c2=O)cc1 was tested. Which AC50 did it give?
The AC50 was 3.55 µM (active).

Which “activity, negative = inhibition” value does the source give for COc1ccc(/C(O)=C2\C(=O)C(=O)N(c3cc(C)on3)C2c2ccc(OC)c(OC)c2)cc1OC (stereo not drawn) here?
Its value is -2.14% (inactive).

With CC1(C)CCC(NC(=O)[C@H](N)CCC(=O)O)CC1 as the compound, how does the “activity, negative = inhibition” value read?
Its value is -12.5% (inactive).

How did the “activity, negative = inhibition” value turn out when CCCCCCCCC(=O)NCc1cc(OC)c(O)cc1I was run?
Its value is -13.8% (inactive).

How did the AC50 turn out when CC(/C=N/NC(=O)Cc1cccs1)=C\c1ccco1 was run?
The AC50 was 7.94 µM (active).

With Cc1cc(S(=O)(=O)NCCCN2CCOCC2)ccc1F as the compound, how does the “activity, negative = inhibition” value read?
Its value is -0.482% (inactive).

How did the “activity, negative = inhibition” value turn out when C[C@@]12C=CC(=O)C=C1CC[C@@H]1[C@@H]2[C@H](O)C[C@]2(C)[C@@H]1CC[C@]2(O)C(=O)CO was run?
The value was 21.5% [at 25.6 µM] (inactive).

How did the activity, negative = inhibition turn out when O[C@H](COc1ccccc1)CN1CCCCC1 was run?
Its activity, negative = inhibition is 9.06% [at 11.4 µM] (inactive).

How did the activity, negative = inhibition turn out when c1ccc(CCNCc2ccco2)nc1 was run?
The activity, negative = inhibition was 0.412% [at 11.4 µM] (inactive).

Which “activity, negative = inhibition” value does the source give for CC(=O)Nc1ccc(NC(=O)C/C(C)=N/NC(=O)C(=O)N2CCCC2)cc1 here?
The value was 8.88% (inactive).

How did the AC50 turn out when N#Cc1c(NC(=O)CCN2C(=O)c3ccccc3C2=O)oc(-c2ccccc2)c1-c1ccccc1 was run?
Its AC50 is 0.398 µM (active).

With O=C(NCCCN1CCOCC1)c1cc2c(s1)CSC2 as the compound, how does the “activity, negative = inhibition” value read?
Its value is -20.3% (inactive).

With COC(=O)N1CCC2(CCCN(C(=O)Nc3ccc(OC)cc3)C2)CC1 as the compound, how does the “activity, negative = inhibition” value read?
Its value is -12% (inactive).

For O=C(Cc1ccccc1)N/N=C\c1ccc(Br)o1, which AC50 is on record?
The AC50 was 12.6 µM (active).

O=C(Nc1cccc(F)c1)N1CCC2(CC1)CCN(C(=O)c1ccco1)CC2 was tested. Which “activity, negative = inhibition” value did it give?
The value was -25.9% (inactive).

COc1ccc(C(=O)CN2C(=O)NC(C)(c3ccccc3)C2=O)cc1OC (stereo not drawn) was tested. Which AC50 did it give?
The AC50 was 3.55 µM (active).

O=C(C/C=N/OCc1ccc(F)cc1Cl)c1cnc(-c2ccccc2)s1 was tested. Which AC50 did it give?
Its AC50 is 3.98 µM (active).

How did the AC50 turn out when Cc1cc(C)n(-c2cc(N3CCN(C(=O)c4ccc(C(C)(C)C)cc4)CC3)ccc2[N+](=O)[O-])n1 was run?
Its AC50 is 3.98 µM (active).

How did the “activity, negative = inhibition” value turn out when CC[N+](CC)(CC)CC(=O)Nc1c(C)cccc1C was run?
Its value is 9.55% (inactive).

Which AC50 does the source give for COC(=O)C(Cc1ccc(OC(=O)c2ccc(C(F)(F)F)cc2)cc1)N1Cc2ccccc2C1=O (stereo not drawn) here?
Its AC50 is 8.91 µM (active).

For O=C1CN(c2nc(-c3ccccc3)c3cc(Br)ccc3n2)c2ccccc2N1, which “activity, negative = inhibition” value is on record?
Its value is -13.7% (inactive).

With Clc1ccc(Cl)c(SCCCN2CCNCC2)c1 as the compound, how does the activity, negative = inhibition read?
The activity, negative = inhibition was -3.39% [at 11.4 µM] (inactive).

How did the “activity, negative = inhibition” value turn out when O=C(Nc1ccccc1)N1CCCC2(CCN(C(=O)c3csnn3)CC2)C1 was run?
Its value is -12.1% (inactive).

Which “activity, negative = inhibition” value does the source give for O=C(N/N=C/c1ccco1)/C(=C/c1cccc([N+](=O)[O-])c1)NC(=O)c1ccccc1 here?
The value was -23.4% (inactive).

Cn1c(C(=O)O)c(CC(=O)NCc2cccnc2)c2ccccc21 was tested. Which AC50 did it give?
Its AC50 is 3.55 µM (active).

How did the “activity, negative = inhibition” value turn out when CCOc1cccc2cc(C(N)=O)c(=NCc3ccccc3)oc12 was run?
The value was -15.9% (inactive).

CCn1c(SCC(=O)Nc2ccc3c(c2)OCCO3)nc2c(c1=O)SC(C)C2 (stereo not drawn) was tested. Which AC50 did it give?
The AC50 was 2 µM (active).
